Results from the supplement of paper PMC10933113.
Where a name gives a salt, the structure may show the parent alone. ± gives the uncertainty stated by the source.

Test system: KeratinoSens (HaCaT ARE-luciferase) cells
Assay: Nrf2/ARE luciferase activation call in qHTS KeratinoSens assay (1 = active, 0 = inactive)
Conditions: not given;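 active = curve rank above 3; inactive = curve rank 0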

Compound | Nrf2/ARE luciferase activation call
CCCC[n+]1ccccc1.O=S(=O)([O-])C(F)(F)F | not active ARE inducer (skin sensitizer alert) (inactive)
CC(CN(C)C)CN1c2ccccc2CCc2ccccc21.O=C(O)/C=C\C(=O)O (centres undefined) | not active ARE inducer (skin sensitizer alert) (inactive)
CCN(CC)C(=O)N1CCN(C)CC1.O=C(O)CC(O)(CC(=O)O)C(=O)O | not active ARE inducer (skin sensitizer alert) (inactive)
O=C(O)c1ccc2ccccc2c1O.OCc1cc(C(O)CNCCCCCCOCCCCc2ccccc2)ccc1O (centres undefined) | not active ARE inducer (skin sensitizer alert) (inactive)
COc1cc(N)c(Cl)cc1C(=O)NC1CCN(Cc2ccccc2)CC1.O=C(O)/C=C\C(=O)O | not active ARE inducer (skin sensitizer alert) (inactive)
NC(CO)(CO)CO.O=C(c1ccccc1)c1ccc2n1CC[C@H]2C(=O)O | not active ARE inducer (skin sensitizer alert) (inactive)
CCN(CC)CCc1nc(-c2ccccc2)no1.O=C(O)CC(O)(CC(=O)O)C(=O)O | not active ARE inducer (skin sensitizer alert) (inactive)
CCCC[n+]1cccc(C)c1.O=S(=O)([O-])C(F)(F)F | not active ARE inducer (skin sensitizer alert) (inactive)

Test system: THP-1
Assay: CD86 surface expression induction over DMSO control (% over DMSO); higher = stronger dendritic cell activation
Conditions: exposure time: 24 h
Protocol: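 hCLAT-like CD54 and CD86 surface expression on THP1 cells after 24 h exposure at a single concentration (highest non-cytotoxic concentration, or 100-200 µM if not cytotoxic). Flow cytometry (iQue) was run on 5,000 live cells.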

Compound | CD86 surface expression induction
C[n+]1cc2c3c(ccc2c2ccc4cc5c(cc4c21)OCO5)OCO3 [Sanguinarine] (10 µM) | 73.1 ± 11
CCCSS/C(CCO)=C(/C)N(C=O)Cc1cnc(C)nc1N [Prosultiamine] (10 µM) | -13 ± 4.4
O=C(Oc1ccccc1)c1ccccc1O [Phenyl salicylate] (200 µM) | -3.35 ± 5.3
CO[C@@H]1[C@H](OC(=O)/C=C/C=C/C=C/C=C/C(=O)O)CC[C@]2(CO2)[C@H]1[C@@]1(C)O[C@@H]1CC=C(C)C [Fumagillin] (100 µM) | -0.42 ± 8.1
O=C(Nc1ccccc1)c1cc([N+](=O)[O-])ccc1Cl [2-Chloro-5-nitro-N-phenylbenzamide] (200 µM) | 31.1 ± 7.1
CCN(CC)CCOc1ccc2c(c1)C(=O)c1cc(OCCN(CC)CC)ccc1-2 [Tilorone] (200 µM) | 58 ± 31
Clc1ccc(C(Cn2ccnc2)OCc2c(Cl)cccc2Cl)c(Cl)c1 (centres undefined) [Isoconazole] (100 µM) | 76.1 ± 95
CC(C)(C)c1ccc(C(=O)CCCCl)cc1 [4'-Tert-butyl-4-chlorobutyrophenone] (100 µM) | -2.04 ± 0.44
CCCCOCCOCCOCCO [2-[2-(2-Butoxyethoxy)ethoxy]ethanol] (115 µM) | 12.7 ± 12
COc1ccc(C(=O)/C(Br)=C\C(=O)O)cc1 [Cytembena] (200 µM) | 32 ± 49
Cc1cc(C2(c3cc(C)c(O)cc3C)OS(=O)(=O)c3ccccc32)c(C)cc1O [p-Xylenol blue] (200 µM) | 2.3 ± 1.9
C=CCOC(Cn1ccnc1)c1ccc(Cl)cc1Cl (centres undefined) [Imazalil sulfate] (100 µM) | 16.4 ± 4.3
O=C(/C=C/C=C/c1ccc2c(c1)OCO2)N1CCCCC1 [Piperine] (100 µM) | -4.64 ± 6.3
CNc1ccc(O)cc1 [4-(Methylamino)phenol Sulfate] (10 µM) | 37.1 ± 4.6
Nc1ncn([C@@H]2O[C@H](CO)[C@@H](O)[C@H]2O)c(=O)n1 [5-Azacytidine] (10 µM) | -17.2 ± 5.3
CC(C)CC(NC(=O)OCC1c2ccccc2-c2ccccc21)C(=O)O (stereo in doubt) [N-(9-Fluorenylmethoxycarbonyl)-L-leucine] (100 µM) | -11.4 ± 2.7
c1ccc2cc3c(ccc4ccccc43)cc2c1 [Benz(a)anthracene] (200 µM) | -20.1 ± 26
Clc1ccc(C(Cn2ccnc2)OCc2ccc(Sc3ccccc3)cc2)c(Cl)c1 (centres undefined) [Fenticonazole nitrate] (100 µM) | 102 ± 96
NC(=O)N/N=C/c1ccc([N+](=O)[O-])o1 [Nitrofurazone] (200 µM) | 5.94 ± 3.7
NC(=O)n1c(O)c(C(=O)c2cccs2)c2cc(Cl)ccc21 [Tenidap*] (200 µM) | 98.4 ± 52
c1ccc(CCNc2nc(-c3ccccc3)cs2)cc1 [Fanetizole] (200 µM) | -6.54 ± 1.4
